Source: the supplement of paper PMC8975748
Where a name gives a salt, the structure may show the parent alone. ± gives the standard deviation of the averaged measurements.

Key:
[1] = tested on: Saccharomyces cerevisiae BY4741 SeMeCo community; test: mean cell size (pixel area) (pixels); higher = larger cells; details: 10 µM; 24 h; SM minimal medium
Method in brief: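 A four-plasmid fluorescent Saccharomyces cerevisiae BY4741 community was tested; each plasmid complements one auxotrophy and carries a fluorescent marker. An overnight preculture at OD600 = 1.0 was diluted to OD600 = 0.3, and 70 µl was added to 384-well plates acoustically predosed with drug (final 10 µM) in SM medium for 24 h. Cells were fixed with paraformaldehyde and imaged by automated confocal microscopy, with analysis in Harmony. Mean cell pixel area per well is averaged over 3 replicates. Same SeMeCo high-content imaging drug screen: Selleck FDA-approved drugs at 10 µM, 24 h in SM medium, 384-well plates, 3 replicates.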

[2] = tested on: Saccharomyces cerevisiae BY4741 SeMeCo community; test: z-score of prototroph abundance vs DMSO median; higher = larger share of this subpopulation than in DMSO controls; details: 10 µM; 24 h; SM minimal medium; subpopulation (auxotrophy): Prototroph
Method in brief: (§1)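 Four plasmids, each restoring a single auxotrophy and encoding a distinct fluorescent protein, were carried by a Saccharomyces cerevisiae BY4741 community. After overnight growth to OD600 1.0 and dilution to 0.3, 70 µl per well was grown for 24 h in minimal SM medium on 384-well plates acoustically predosed with library drugs at 10 µM final. Following paraformaldehyde fixation, automated confocal microscopy was used, with single-auxotroph fluorescent strains defining thresholds and autofluorescence correction. Subpopulation abundance was then scored as a z-score against the vehicle-well median.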

[3] = tested on: Saccharomyces cerevisiae BY4741 SeMeCo community; test: z-score of subpopulation abundance vs DMSO median, subpopulation auxotrophic for M; higher = larger share of this subpopulation than in DMSO controls; details: 10 µM; 24 h; SM minimal medium; subpopulation (auxotrophy): M
Method in brief: as §1

[4] = tested on: Saccharomyces cerevisiae BY4741 SeMeCo community; test: z-score of subpopulation abundance vs DMSO median, subpopulation auxotrophic for L; higher = larger share of this subpopulation than in DMSO controls; details: 10 µM; 24 h; SM minimal medium; subpopulation (auxotrophy): L
Method in brief: as §1

[5] = tested on: Saccharomyces cerevisiae BY4741 SeMeCo community; test: z-score of subpopulation abundance vs DMSO median, subpopulation auxotrophic for H; higher = larger share of this subpopulation than in DMSO controls; details: 10 µM; 24 h; SM minimal medium; subpopulation (auxotrophy): H
Method in brief: as §1

[6] = tested on: Saccharomyces cerevisiae BY4741 SeMeCo community; test: z-score of subpopulation abundance vs DMSO median, subpopulation auxotrophic for LU; higher = larger share of this subpopulation than in DMSO controls; details: 10 µM; 24 h; SM minimal medium; subpopulation (auxotrophy): LU
Method in brief: as §1

[7] = tested on: Saccharomyces cerevisiae BY4741 SeMeCo community; test: z-score of subpopulation abundance vs DMSO median, subpopulation auxotrophic for HM; higher = larger share of this subpopulation than in DMSO controls; details: 10 µM; 24 h; SM minimal medium; subpopulation (auxotrophy): HM
Method in brief: as §1

[8] = tested on: Saccharomyces cerevisiae BY4741 SeMeCo community; test: z-score of subpopulation abundance vs DMSO median, subpopulation auxotrophic for HU; higher = larger share of this subpopulation than in DMSO controls; details: 10 µM; 24 h; SM minimal medium; subpopulation (auxotrophy): HU
Method in brief: as §1

[9] = tested on: Saccharomyces cerevisiae BY4741 SeMeCo community; test: z-score of subpopulation abundance vs DMSO median, subpopulation auxotrophic for UM; higher = larger share of this subpopulation than in DMSO controls; details: 10 µM; 24 h; SM minimal medium; subpopulation (auxotrophy): UM
Method in brief: as §1

[10] = tested on: Saccharomyces cerevisiae BY4741 SeMeCo community; test: z-score of subpopulation abundance vs DMSO median, subpopulation auxotrophic for HL; higher = larger share of this subpopulation than in DMSO controls; details: 10 µM; 24 h; SM minimal medium; subpopulation (auxotrophy): HL
Method in brief: as §1

[11] = tested on: Saccharomyces cerevisiae BY4741 SeMeCo community; test: z-score of subpopulation abundance vs DMSO median, subpopulation auxotrophic for HLU; higher = larger share of this subpopulation than in DMSO controls; details: 10 µM; 24 h; SM minimal medium; subpopulation (auxotrophy): HLU
Method in brief: as §1

[12] = tested on: Saccharomyces cerevisiae BY4741 SeMeCo community; test: z-score of subpopulation abundance vs DMSO median, subpopulation auxotrophic for HLM; higher = larger share of this subpopulation than in DMSO controls; details: 10 µM; 24 h; SM minimal medium; subpopulation (auxotrophy): HLM
Method in brief: as §1

[13] = tested on: Saccharomyces cerevisiae BY4741 SeMeCo community; test: z-score of subpopulation abundance vs DMSO median, subpopulation auxotrophic for HUM; higher = larger share of this subpopulation than in DMSO controls; details: 10 µM; 24 h; SM minimal medium; subpopulation (auxotrophy): HUM
Method in brief: as §1

[14] = tested on: Saccharomyces cerevisiae BY4741 SeMeCo community; test: z-score of subpopulation abundance vs DMSO median, subpopulation auxotrophic for LUM; higher = larger share of this subpopulation than in DMSO controls; details: 10 µM; 24 h; SM minimal medium; subpopulation (auxotrophy): LUM
Method in brief: as §1

[15] = tested on: Saccharomyces cerevisiae BY4741 SeMeCo community; test: z-score of subpopulation abundance vs DMSO median, subpopulation auxotrophic for HLUM; higher = larger share of this subpopulation than in DMSO controls; details: 10 µM; 24 h; SM minimal medium; subpopulation (auxotrophy): HLUM
Method in brief: as §1

[16] = tested on: Saccharomyces cerevisiae BY4741 SeMeCo community; test: z-score of subpopulation abundance vs DMSO median, subpopulation auxotrophic for LM; higher = larger share of this subpopulation than in DMSO controls; details: 10 µM; 24 h; SM minimal medium; subpopulation (auxotrophy): LM
Method in brief: as §1

[17] = tested on: Saccharomyces cerevisiae BY4741 SeMeCo community; test: z-score of subpopulation abundance vs DMSO median, subpopulation auxotrophic for U; higher = larger share of this subpopulation than in DMSO controls; details: 10 µM; 24 h; SM minimal medium; subpopulation (auxotrophy): U
Method in brief: as §1

Row | SMILES | mean cell size [1] | z-score of prototroph abundance [2] | z-score of subpopulation abundance [3] | z-score of subpopulation abundance [4] | z-score of subpopulation abundance [5] | z-score of subpopulation abundance [6] | z-score of subpopulation abundance [7] | z-score of subpopulation abundance [8] | z-score of subpopulation abundance [9] | z-score of subpopulation abundance [10] | z-score of subpopulation abundance [11] | z-score of subpopulation abundance [12] | z-score of subpopulation abundance [13] | z-score of subpopulation abundance [14] | z-score of subpopulation abundance [15] | z-score of subpopulation abundance [16] | z-score of subpopulation abundance [17]
1 | O=c1[nH]c2ccccc2n1CCN1CCN(c2cccc(C(F)(F)F)c2)CC1 [Flibanserin] | 12.25 ± 0.046 | 0.65 | -0.31 | -0.73 | -0.96 | -0.2 | -0.79 | -0.17 | 0.43 | -0.75 | -0.49 | -0.86 | -0.15 | -0.43 | -0.98 |  | 
2 | Nc1ccc(/N=N/c2ccccc2)c(N)n1 [Phenazopyridine HCl] | 12.5 ± 0.25 | 2.41 | 0.28 | 0.42 | 1.88 | -2.56 |  |  | -2.74 | 0.92 | -1.56 | 0.39 | -1.7 | -1.8 | -0.54 | 0.47 | 
3 | CN1CCN(c2cc3c(cc2F)c(=O)c(C(=O)O)cn3-c2ccc(F)cc2)CC1 [Difloxacin hydrochloride] | 12.1 ± 0.29 | 0.85 | 0.06 | -0.28 | -2.54 | -0.13 | -0.76 | -0.87 | -0.52 | -1.38 | -0.55 | -0.2 | -0.72 |  | 0.23 |  | -0.57
4 | NC(=O)N1c2ccccc2C=Cc2ccccc21 [Carbamazepine] | 12.5 ± 0.21 | 0.13 | -0.29 | 0.25 | -0.43 | -0.08 |  | -0.56 | -0.23 | -0.72 | 0.32 | 0.02 | -0.5 | 0.24 | -0.25 | 0.14 | 
5 | CC[C@H]1OC(=O)[C@H](C)[C@@H](O[C@H]2C[C@@](C)(OC)[C@@H](O)[C@H](C)O2)[C@H](C)[C@@H](O[C@@H]2O[C@H](C)C[C@H](N(C)C)[C@H]2O)[C@](C)(O)C[C@@H](C)C(=O)[C@H](C)[C@H]2OC(=O)O[C@@]21C [Erythromycin Cyclocarbonate] | 12.19 ± 0.065 | -1.17 | -0.28 | 1.01 | 2.08 | 0.04 | 0.9 | 0.76 | 0.58 | 1.2 | 0.3 | 0.52 | 0.96 | 0.8 | 0.39 |  | 0.09
6 | CCN1CCCC1CNC(=O)c1cc(S(N)(=O)=O)ccc1OC (stereo unspecified) [Sulpiride] | 12.54 ± 0.037 | 0.51 | 0.12 | 0.31 | -0.37 | -0.37 |  |  | -0.33 | -0.63 | -1.3 | 0.14 | -0.68 | 0.04 | 0.02 | -0.86 | -0.56
7 | CC(C(=O)O)c1ccc2c(c1)Cc1cccnc1O2 (stereo unspecified) [Pranoprofen] | 12.56 ± 0.067 | 0.32 | -0.49 | -0.28 | -0.08 | -0.35 | 0.14 | 0.43 | -0.93 | -0.22 | -0.3 | 0.61 | 0.27 | -0.12 | -0.06 |  | 0.43
8 | CCN(CC)CCNC(=O)c1cc(S(C)(=O)=O)ccc1OC [Tiapride Hydrochloride] | 12.36 ± 0.12 | -1.37 | 0.16 | 0.96 | 0.23 | 1.17 |  | 0.47 | 0.43 | 0.93 | 0.72 | 3.15 | 0.14 | 0.9 | 2.52 | 0.55 | 
9 | CCOc1cc(N)c([N+](=O)[O-])cc1C(=O)NC1CCN(CC2CC=CCC2)CC1 (stereo unspecified) [Cinitapride Hydrogen Tartrate] | 12.3 ± 0.2 |  | 0.87 | -0.2 | -0.46 | 0.88 |  | 0.74 | 1.35 | -0.01 | 0.47 | -0.29 | 1.26 |  | 0.5 | 0.4 | 1.07
10 | CCCCOc1ccc(C(=O)CCN2CCCCC2)cc1 [Dyclonine HCl] | 12.2 ± 0.23 |  | 0.29 | 0.13 | -0.1 | -0.73 | -0.09 | 0.17 | -0.42 | -0.74 | -0.26 | -0.52 | 0.17 | -0.27 | -0.65 |  | -0.57
11 | CN(C)CCC[C@@]1(c2ccc(F)cc2)OCc2cc(C#N)ccc21 [Escitalopram Oxalate] | 12.4 ± 0.18 |  | 0.05 | 0.5 | -0.42 | -0.08 |  | -0.95 | -0.53 | -0.1 | -0.25 | -0.63 | -0.36 | -0.28 |  | 0.48 | -0.79
12 | CC(C)C(=O)c1c(C(C)C)nn2ccccc12 [Ibudilast] | 12.6 ± 0.22 | 0.24 | -0.62 | -0.54 | -1.02 | 0.04 | -1.12 | 0.99 | 1.06 |  | -0.65 | -0.49 | -0.38 | -0.2 | -0.23 |  | 1.05
13 | N=C(N)NC(=N)N1CCOCC1 [Moroxydine HCl] | 12.4 ± 0.078 | 0.31 | -0.15 | -0.09 | -0.19 | 0.31 | -0.15 | -0.45 | 0.37 | -0.09 | 0.08 | -0.37 | -0.28 | 0.38 | -0.61 |  | 
14 | C=C1CCN([C@H](C)[C@](O)(Cn2cncn2)c2ccc(F)cc2F)CC1 [Efinaconazole] | 11.3 ± 0.097 |  | 2.69 | 0.13 | 11.9 | -1.98 |  |  | 16.2 |  | 3 | 10.7 | 7.05 |  | 20.3 | 2.18 | -0.68
15 | C[C@@H](O)[C@H]1C(=O)N2C(C(=O)O)=C(S[C@@H]3CN[C@H](C(=O)Nc4cccc(C(=O)O)c4)C3)[C@H](C)[C@H]12 [Ertapenem sodium] | 11.9 ± 0.17 | 0.33 | 0.04 | -0.78 | 0.48 | -0.01 | -0.22 |  | 0.16 | 0.1 | -1.03 | -0.62 | 0 | -0.18 | -0.21 |  | -0.15
